# Reference: PubChem BioAssay
# Target: Fibroblast growth factor 2 (Homo sapiens) (UniProt P09038)
# Experiment: FGF2 binders on small-molecule microarrays, primary screen, biochemical, small-molecule microarray, 635/667 nm fluorescence (AID 1133)
# Details: small-molecule microarray binding, FGF2, fluorescence 635/667; higher = more signal
# Chain of Fibroblast growth factor 2 (Homo sapiens) (P09038 whole entry, looked up): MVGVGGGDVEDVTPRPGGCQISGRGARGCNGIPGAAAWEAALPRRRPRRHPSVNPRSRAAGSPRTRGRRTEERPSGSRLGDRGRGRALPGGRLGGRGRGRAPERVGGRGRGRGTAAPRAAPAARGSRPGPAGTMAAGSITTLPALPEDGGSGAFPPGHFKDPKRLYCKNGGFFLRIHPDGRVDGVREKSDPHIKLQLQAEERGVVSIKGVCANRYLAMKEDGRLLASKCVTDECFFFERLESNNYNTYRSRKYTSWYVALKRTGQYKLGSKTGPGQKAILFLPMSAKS
row,Structure (SMILES),composite z-score
1,COc1ccc(CCN2C(=O)[C@@]3(c4ccc([N+](=O)[O-])cc4)CC(=O)N(CC45CC6CC(CC(C6)C4)C5)[C@@H]3c3ccc(CO)cc32)cc1,-0.0451
2,C=CCN1C(=O)[C@@]2(Cc3ccccc3)N=C(c3ccc(OCCCO)cc3)O[C@H]2c2ccccc21,1.08
3,CN1CCC(CCCO)=CC1C1CC1 (stereo unspecified),0.923
4,CC(C)N1CC=CC23O[C@@H]4/C=C\CCCOC(=O)C4[C@H]2C(=O)N(CCCCCO)[C@@H]3C1=O (stereo partly specified),-1.03
5,COCCOC(=O)N1C(=O)[C@@]2(c3cc(C#CCC(C(=O)OC)C(=O)OC)ccc31)[C@H](C(=O)N1CCN(c3ncccn3)CC1)[C@H]1C(=O)O[C@H](c3ccccc3)[C@H](c3ccccc3)N1[C@@H]2c1ccc(O)cc1,0.393
6,CCC(=O)[C@]12O[C@@]3([C@@H]4C(=O)OCC[C@@H]41)N(Cc1ccccc1)C(C)=C(C(=O)OC)[C@@H](c1ccccc1)N3C2=O,-0.715
7,COC(=O)[C@@]1(Cc2ccc(OC)cc2)[C@H]2c3cc(C(=O)N(C)C)n(Cc4ccc(C)c(F)c4F)c3C[C@H]2CN1C(=O)c1ccccc1,-0.869
8,COc1cc(CO)cc(I)c1O[C@H]1C=C(C(=O)NCCO)C[C@@H](NCCc2c[nH]c3ccccc23)[C@@H]1O,0.243
9,Cc1ccc(N2C(=O)c3ccccc3[C@](C)(C(=O)O)[C@@H]2c2ccc(CO)cc2)nc1,-1.12
10,COC(=O)[C@@]1(Cc2ccccc2)[C@H]2c3cc(C(=O)N4CCCC4)n(CCN4CNCC4=O)c3C[C@H]2CN1C(=O)c1ccccc1,-0.709
11,CO[C@@H]1COC(=O)[C@H](C)NC(=O)CC=C[C@@H](C)[C@H](OC)COC(=O)[C@H](C)NC(=O)CC=C[C@H]1C,0.989
12,C=C(COC)/C(=C/C[C@@H](OC(C)=O)c1cccc(OCCO)c1)c1cc(C(=O)OC)ccc1OC,0.202
13,CCOC(=O)C[C@H]1[C@H](OC(=O)c2ccccc2-c2ccccc2)[C@@H](NC(=O)c2ccc(-c3ccccc3)cc2)c2cc(OCCCO)ccc2N1C(=O)Cc1ccc(OC)cc1,0.487
14,[N-]=[N+]=NCc1ccccc1C[C@]1(C(=O)N2CCCCC2)N=C(c2ccc(OCCCO)cc2)O[C@H]1c1ccccc1CN=[N+]=[N-],-0.369
15,CO[C@H]1COC(=O)[C@@H](OCc2ccccc2)C=C[C@H](C)[C@@H](OC)COC(=O)[C@H](OCc2ccccc2)C=C[C@@H]1C,0.552
16,COCCOC(=O)N1C(=O)[C@@]2(c3cc(C#CCNC(N)=O)ccc31)[C@H](c1ccc(OCCO)cc1)N1[C@H](c3ccccc3)[C@H](c3ccccc3)OC(=O)[C@H]1[C@@H]2C(=O)Nc1nc2ccccc2s1,0.779
17,CCOC(=O)C1=CC[C@@H](c2ccc(-c3ccc(OCc4ccccc4)cc3)c(OC)c2)N(S(=O)(=O)c2ccc(C)cc2)[C@H]1c1ccccc1,0.275
18,Cc1ccc(S[C@]2(C(=O)O)CC(=O)N(Cc3ccccc3)[C@@H]2c2ccc(CO)cc2)cc1,0.0167

row,Structure (SMILES),composite z-score
1,Cc1ccc(S[C@]2(C(=O)NC(C)C)CC(=O)N(Cc3cc(C(F)(F)F)cc(C(F)(F)F)c3)[C@@H]2c2ccc(CO)cc2I)cc1,0.384
2,CO[C@@H]1COC(=O)[C@H](COCc2ccccc2)NC(=O)CC=C[C@@H](C)[C@H](OC)COC(=O)[C@H](COCc2ccccc2)NC(=O)CC=C[C@H]1C,0.622
3,CCC1=C2CN(Cc3ccccc3Br)[C@@H]([C@@H](O)Cc3ccccc3)C2C=CCC1 (stereo partly specified),0.209
4,COCCOC(=O)N1C(=O)[C@@]2(c3cc(C#CCC(C(=O)OC)C(=O)OC)ccc31)[C@H](c1ccccc1OCCO)N1[C@H](c3ccccc3)[C@H](c3ccccc3)OC(=O)[C@H]1[C@@H]2C(=O)N1CCCCCCC1,1.05
5,CO[C@@H]1COC(=O)[C@@H]2CCCN2C(=O)CC=C[C@@H](C)[C@H](OC)COC(=O)[C@@H]2CCCN2C(=O)CC=C[C@H]1C,1.58
6,C=C(COC)/C(=C/C[C@H](OC(C)=O)c1ccc(OCCO)cc1)c1cnc2ccccc2c1,0.813
7,CC(=O)Nc1ccc([C@H]2[C@H](C)CC[C@H]3C(=O)N4[C@@H](CC[C@@H](C)[C@@H]4c4ccc(NC(C)=O)cc4)C(=O)N32)cc1,1.25
8,CN(C)CCCC[C@@H]1NC(=O)[C@@H]2C[C@H](C(=O)O)[C@H](c3ccc(O)cc3)N2C1=O,1.35
9,C[C@@H]1CC[C@H]2C(=O)N3[C@@H](CC[C@@H](C)[C@@H]3c3cccc(N4CCOCC4)c3)C(=O)N2[C@H]1c1cccc(Br)c1,0.555
10,CCCN1C(=O)[C@@]2(CCS(=O)(=O)c3ccccc3)N=C(c3ccc(OCCCO)cc3)O[C@H]2c2ccccc21,0.961
11,O=C(O)[C@@H]1Cc2c([nH]c3ccccc23)[C@@H](c2ccccc2)N1,0.197
12,C[C@@H]1CC[C@H]2C(=O)N3CCC[C@H]3C(=O)N2[C@H]1c1ccc(Br)cc1,0.36
13,CCC#CCN(Cc1ccccc1Br)[C@H](/C=C/c1ccccc1)[C@@H](O)Cc1ccccc1,-1.48
14,[N-]=[N+]=NCc1ccccc1C[C@]1(C(N)=O)N=C(c2ccc(OCCCO)cc2)O[C@H]1c1ccccc1CN=[N+]=[N-],0.19
15,C=CCC(OC(C)=O)[C@@H]1[C@@H](N(Cc2ccc(-c3ccccc3)cc2)C(=O)c2ccc(-c3ccccc3)cc2)c2cc(OCCCO)ccc2N1C(=O)Cc1ccc(OC)cc1 (stereo partly specified),0.0338
16,O=C1C[C@@](C(=O)NC2CC2)(c2ccc([N+](=O)[O-])cc2)[C@@H](c2ccc(CO)cc2I)N1CC12CC3CC(CC(C3)C1)C2,0.718
17,Cc1ccc(N2C(=O)c3ccccc3[C@@H](C(=O)NCC(F)(F)F)[C@@H]2c2ccc(CO)cc2)nc1,-0.59
18,C=CC[C@]1(C(=O)O)N=C(c2ccc(OCCCO)cc2)O[C@H]1c1ccccc1,-0.503
